Screening results (PubChem)
MITF inh: MITF inhibitors, primary screen, biochemical, AlphaScreen, human | Microphthalmia-associated transcription factor (Homo sapiens), O75030 | AlphaScreen MITF homodimerization, bead proximity signal | inhibition, % at 2.6 µM | actives 0.91% (n = 650,000) | AID 1259374, 2018; in the data active means inhibition above about 50%;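 further: 0% = vehicle wells with protein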
Target sequence (O75030 whole entry, looked up): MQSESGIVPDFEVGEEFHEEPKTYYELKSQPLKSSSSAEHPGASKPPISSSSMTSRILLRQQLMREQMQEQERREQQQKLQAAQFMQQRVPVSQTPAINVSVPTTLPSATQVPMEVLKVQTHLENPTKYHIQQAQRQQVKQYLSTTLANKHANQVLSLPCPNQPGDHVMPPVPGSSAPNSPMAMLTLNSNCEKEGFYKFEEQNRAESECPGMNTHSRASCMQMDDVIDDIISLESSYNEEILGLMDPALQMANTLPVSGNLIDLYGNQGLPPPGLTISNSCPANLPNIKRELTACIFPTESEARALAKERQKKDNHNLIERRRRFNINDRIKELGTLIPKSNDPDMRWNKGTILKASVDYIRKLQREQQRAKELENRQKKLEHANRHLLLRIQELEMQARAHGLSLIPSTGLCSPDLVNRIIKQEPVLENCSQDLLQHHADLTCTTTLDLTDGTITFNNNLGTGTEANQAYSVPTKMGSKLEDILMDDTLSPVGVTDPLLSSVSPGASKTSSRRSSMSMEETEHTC
GPR151 ag: activators of human GPR151, primary screen, cell-based, PathHunter beta-arrestin, luminescence | activation, % at 11.2 µM | AID 1508602, 2020 | actives 1% (n = 650,000) | PathHunter beta-arrestin GPR151 cells; in the data active means activation above about 4.9%;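 further: 0% = median of compound wells and 100% = cells with positive control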
FBW7 activator: FBW7 E3 ligase activators, primary screen, biochemical, AlphaScreen, human; AlphaScreen FBW7–phospho-cyclin E peptide binding, activator screen; AID 1259310, 2017; actives 0.13% (n = 650,000); normalized activity (activation), % at 26.1 µM; F-box/WD repeat-containing protein 7 (Homo sapiens), Q969H0; in the data active means normalized activity above about 1.9%;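 further: purified mutant Fbw7 with reduced substrate affinity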
TEAD-YAP block: TEAD-YAP interaction inhibition, primary screen, TEAD-YAP interaction inhibitor project, luminescence, HEK-TIYL cells. actives 1.4% (n = 640,000). inhibition, % at 9.12 µM. TEAD-Gal4/YAP UAS-luciferase luminescence; in the data active means inhibition above about 32%;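 further: 0% = median of test compound wells and 100% = reference inhibitor wells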
GPR151 conf act: GPR151 activators, triplicate retest, confirmation, cell-based, PathHunter beta-arrestin, luminescence | 6,700 tested, under 10 active | shares compounds with GPR151 ag | GPR151 PathHunter beta-arrestin cells, 90 min; % of EA-reagent control over plate median | activation, % at 11.2 µM | AID 1508609, 2020;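 active means mean percent activation across replicates above the confirmation screen cutoff of 4.91%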
GPR119 counter: GPR119 activators in beta-arrestin cells, counter-screen for GPR151 activator project, cell-based, PathHunter beta-arrestin, luminescence, triplicate; shares compounds with GPR151 ag; actives 0.3% (n = 6,700); activation, % at 11.2 µM; 90 min; 0 = compound-well median, 100 = enzyme-acceptor control;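 active means mean percent activation in the counterscreen above 29.09%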;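 further: counterscreen on off-target GPR119 to flag nonselective hits from the GPR151 activator screen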
* = called active by the depositor; nt = not tested or not shown. Compounds with a hit are over-represented: about 3.5% of the library has one in this group of screens.

SMILES	MITF inh	GPR151 ag	FBW7 activator	TEAD-YAP block	GPR151 conf act	GPR119 counter
[O-][N+]1=C2CCc3nonc3C2(O)CC1N1CCOCC1 (stereo not drawn)	6.2	0.9	0.2	4.2	nt	nt
O=C1C(=O)N(c2nc3ccccc3s2)C(c2cccnc2)/C1=C(\O)c1ccc(Cl)cc1 (stereo not drawn)	12.0	-1.8	0.0	-0.1	nt	nt
CCSc1ccccc1C(=O)Nc1ccncc1	19.0	5.0*	0.4	-4.6	-0.5	-5.4
Cn1ncc2c(NCCc3ccc(Cl)cc3Cl)ncnc21	1.3	5.0*	0.1	28.1	3.0	34.7*
Cc1cc([N+](=O)[O-])c(N2CC(C(=O)O)C2)c([N+](=O)[O-])c1	-6.5	-2.8	0.0	1.9	nt	nt
CCOC(=O)c1c(NC(=S)Nc2cccnc2)sc(C)c1C	7.1	5.3*	0.0	6.5	0.1	0.9
CCOC(=O)C1CCN(S(=O)(=O)c2cc(Cl)c(C)cc2OC)CC1	-6.0	2.0	-0.2	-15.6	nt	nt
Cc1ccccc1N(O)/C=C1\C=C(Br)C=CC1=O	-5.9	1.0	0.1	14.9	nt	nt
Cc1ccc2nsnc2c1NC(=O)c1ccc(Cl)c(Cl)c1	12.1	0.4	0.8	-2.0	nt	nt
Cc1ccc(C(=O)Nc2ccc([N+](=O)[O-])cc2)c(Cl)c1	7.9	14.5*	-0.2	-44.0	1.0	5.5
COCCn1nnnc1C(c1ccccc1F)N1CCN(c2cc(C)ccc2C)CC1 (stereo not drawn)	4.5	-0.1	0.0	-0.8	nt	nt
COc1cc(/C=N/NC(=O)c2cncc(Br)c2)cc(Br)c1O	7.2	-1.1	0.0	-4.3	nt	nt
Clc1ncnc2c1oc1ccccc12	4.8	9.1*	-0.1	0.7	0.8	-2.6
COc1ccc(-c2csc3ncnc(SCc4c(C)noc4C)c23)cc1	-16.3	8.1*	0.4	-3.2	-0.5	-4.3
Cc1ccc(S(=O)(=O)N2CCCC2CNC(=O)Nc2ccc(Cl)cc2)cc1 (stereo not drawn)	-6.2	6.0*	0.0	4.4	-0.5	-8.5
COc1ccc(-n2nc(C(=O)NCC(=O)NCCCN3CCC(C)CC3)c3ccccc3c2=O)cc1OC	-1.4	-0.7	-0.1	-2.9	nt	nt
Cc1nc(C)c(-c2csc(Nc3ccc(F)cc3)n2)s1	8.1	-0.6	0.4	-42.9	nt	nt
O=C(CS(=O)(=O)c1c[nH]c2ccccc12)Nc1ccc(Br)cc1	1.7	2.6	0.3	-0.2	nt	nt
COc1cc(CN2CCN(c3ccccc3Cl)CC2)cc2c1OCO2	33.6	5.5*	0.0	7.5	1.1	11.2
CCN1CCN(C(=O)C(CC(C)C)N2Cc3ccccc3C2=O)CC1 (stereo not drawn)	0.7	5.5*	-0.1	-4.5	0.0	-1.8
CCC1CN(CCC(=O)NCC2CCN(CCOC)C2)Cc2cc(OC)ccc2O1 (stereo not drawn)	8.3	-1.2	-0.1	13.3	nt	nt
O=C(Cn1ncn2nc(-c3cccs3)cc2c1=O)NC1CCN(Cc2ccccc2)CC1	-3.8	12.9*	-0.1	-5.6	1.0	-5.9
COc1cc(Nc2nc(NCCO)c3ncn(-c4ccccc4)c3n2)cc(OC)c1OC	0.3	0.4	0.0	27.8	nt	nt
CCOc1ccc(N=CC=Nc2ccc(OCC)cc2)cc1	17.6	0.9	0.4	3.6	nt	nt
O=C(CCc1ccccc1)Nc1ccccc1C(=O)NCc1ccccc1	-4.9	8.0*	0.1	-3.4	-0.2	12.8
SMILES	MITF inh	GPR151 ag	FBW7 activator	TEAD-YAP block	GPR151 conf act	GPR119 counter
Cn1ncc2c(N3CCOCC3)nc(NCc3ccco3)nc21	17.2	5.4*	0.2	-1.9	0.0	-2.6
Fc1ccc(/C=N/Nc2nc3ccccc3s2)cc1	3.3	7.0*	0.0	-64.4	-0.5	3.9
CNCCCOc1ccc(C(C)(C)c2ccccc2)cc1	47.4	0.2	-0.1	-4.5	nt	nt
O=C(c1ccc2nonc2c1)N1CCC2(CC1)OCc1ccccc1O2	5.2	1.3	0.5	4.7	nt	nt
O=C(c1csc(-n2cccc2)n1)N1CCN(c2ccccc2O)CC1	3.0	-1.4	-0.3	2.1	nt	nt
O=C(Nc1ccc(Br)cc1)c1cccc(N2C(=O)C3CCCCC3C2=O)c1 (stereo not drawn)	1.7	7.5*	0.0	-8.5	-0.2	4.2
CC1CCCCC1NC(=O)Cn1nc(-c2ccc(Cl)cc2)ccc1=O (stereo not drawn)	4.2	5.6*	0.3	3.6	0.8	-4.3
CCOc1ccc(/C=N/NC(=O)C(O)c2ccccc2)c(O)c1 (stereo not drawn)	9.2	5.8*	-0.3	-5.9	1.1	6.1
CC(C)CN(C(=O)c1ccccc1Cl)c1nnc(-c2ccncc2)s1	12.2	6.3*	-1.3	-5.5	0.1	-2.1
Cc1ccc(-c2c(C(=O)Nc3ccc4nn(-c5ccccc5)nc4c3)oc(=O)c3ccccc23)cc1	7.1	-1.7	0.2	-6.2	nt	nt
COc1cccc(C(=O)OCc2cccc([N+](=O)[O-])c2)c1	10.1	6.9*	0.5	-8.2	1.3	-2.2
COc1cccc(-c2nc(C(N)=O)c3[nH]c(=O)n(C(C)C)c3n2)c1	2.7	-0.4	0.1	12.4	nt	nt
Clc1ccc(Oc2ccc(Nc3ncnc4sc5c(c34)CCCC5)cc2)cc1	3.0	0.3	-0.1	9.7	nt	nt
CC1CCN(C(=O)CSc2nc(=O)n(CCO)c3c2CCCC3)CC1	7.7	8.3*	0.0	-0.9	-0.1	-1.4
COc1ccc(/C(C)=N/Nc2ccc([N+](=O)[O-])cc2S(=O)(=O)N2CCOCC2)cc1	-4.6	1.2	-0.1	0.2	nt	nt
O=C(c1ccc(Br)c(S(=O)(=O)N2CCCCC2)c1)N1CCCCC1	-11.3	10.6*	0.1	-10.3	1.7	14.1
CCc1nc2sc(C(c3cccc(OC)c3)N3CCC(C(N)=O)CC3)c(O)n2n1 (stereo not drawn)	6.0	5.8*	0.1	-2.4	-0.6	-4.0
CC1=C(C(=O)OCc2ccccc2)C(c2ccccc2C(F)(F)F)NC(=O)N1C (stereo not drawn)	1.0	-0.5	0.0	-2.2	nt	nt
O=C(CSc1nc2[nH]ncc2c(=O)n1-c1ccc(Cl)cc1)NCc1cccs1	14.0	-0.1	0.0	12.7	nt	nt
Cc1cccc(NC(=O)CCc2ccccc2)c1	2.5	7.8*	0.3	-21.7	-0.5	-1.3
CCCCC(=O)Nc1nnc(S(=O)(=O)N(C)c2cccc(C)c2)s1	7.5	6.7*	0.1	1.2	0.8	-2.5
CCC(=O)N1c2ccccc2-c2nnc(SC)nc2OC1c1ccc(OC)cc1 (stereo not drawn)	0.5	5.6*	1.1	-0.9	2.2	-8.8
COc1cc(/C=N/NC(=O)CC2C(=O)NN=C2C)cc(OC)c1OC(C)=O (stereo not drawn)	0.4	0.8	0.0	2.0	nt	nt
O=S(=O)(c1cccs1)N1CCN(CCO)CC1	-2.0	1.4	0.0	6.8	nt	nt
O=C(CSc1nc(Nc2ccc(F)c(F)c2)c2ccccc2n1)c1ccc(F)cc1	4.7	5.1*	0.1	13.2	-0.9	0.4
